Drawing on PubChem BioAssay, this text covers growth inhibition, inhibition and outcome for 19 compounds.

Experiment [1] is described as follows: antimalarial activity against Dd2 strain (AID 2302;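 active means growth inhibition above 50% at the single 2 µM test dose, taken to imply half-maximal potency below 2 µM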;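 further: 0% = DMSO untreated growth and 100% = chloroquine plus artemisinin killed control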). The following applies: P. falciparum Dd2 in RBCs, LDH growth readout, 72 h; at 2 µM; active compounds read high.
A short description of experiment [2]: HepG2 cytotoxicity, primary screen, cytotoxicity control for P. falciparum antimalarial project, cell-based, ATP luminescence (AID 2303;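 active means inhibition above 50%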;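 further: 0% = DMSO wells and 100% = digitonin-killed cells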). The following applies: HepG2 viability, 24-48 h, at 10 µM, active compounds read high.
For experiment [3], the target named is L-lactate dehydrogenase (Plasmodium falciparum (isolate CDC / Honduras)) (UniProt Q27743). Kind of experiment: PfLDH activity inhibition – cell lysate, 3D7 strain, counter-screen for P. falciparum growth inhibition project (AID 2304).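 Further: 0% = vehicle and 100% = reference inhibitor.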 The following applies: P. falciparum 3D7 crude extract, LDH APAD/NBT absorbance; at 2 µM; active compounds read high. (In general: Counterscreens check selectivity or assay interference.)

Experiment [4] in a line: inhibition of 3D7 malaria parasite growth – strain 3D7 (AID 2306).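 Further: 0% = DMSO wells and 100% = chloroquine plus artemisinin control wells.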 To be noted: P. falciparum 3D7 erythrocytic growth, LDH absorbance, 72 h; at 2 µM; active compounds read high.
In experiment [5] the target is Calcium-dependent protein kinase 1 (Plasmodium falciparum (isolate 3D7)) (UniProt P62344). The experiment can be described thus: PfCDPK1 kinase inhibitors, biochemical, TCAMS library (AID 1159585; cut-off not given, nearly all actives have IC50 up to about 0.98 µM;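 further: inhibitors leave more ATP so luminescence rises with inhibition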). To be noted: recombinant PfCDPK1, Kinase-Glo ATP depletion luminescence. A general note: In Kinase-Glo more light means more ATP remaining.
The target in experiment [6] is Plasmodium falciparum protein kinase 6 (PK6, PF3D7_1337100) (UniProt Q8IDW1). The experiment can be described thus: PfPK6 kinase inhibitors, biochemical, TCAMS library (AID 1159586). The following applies: recombinant PfPK6, Kinase-Glo ATP depletion luminescence.
The target of experiment [7] is Protein kinase 7 (PK7), Plasmodium falciparum 3D7 (PF3D7_0213400) (UniProt Q7YTF7). The experiment can be described thus: inhibition of Plasmodium PK7 catalytic activity – biochemical, TCAMS antimalarial set, Kinase-Glo luminescence (AID 1159587). To be noted: recombinant PfPK7, Kinase-Glo ATP depletion luminescence.
The target in experiment [8] is Calcium-dependent protein kinase 4 (Plasmodium falciparum (isolate 3D7)) (UniProt Q8IBS5). The experiment can be described thus: PfCDPK4 kinase inhibitors, biochemical, TCAMS library (AID 1159588; cut-off not given, nearly all actives have IC50 up to about 0.91 µM). To be noted: recombinant PfCDPK4, Kinase-Glo ATP depletion luminescence.

Values without a mark were called inactive. For some assays here: Measured potencies and affinities stand elsewhere. Active and inactive are the calls of the source. Unless noted, how the calls were made is not given here.

Chain of L-lactate dehydrogenase (Plasmodium falciparum (isolate CDC / Honduras)) (Q27743 whole entry, looked up): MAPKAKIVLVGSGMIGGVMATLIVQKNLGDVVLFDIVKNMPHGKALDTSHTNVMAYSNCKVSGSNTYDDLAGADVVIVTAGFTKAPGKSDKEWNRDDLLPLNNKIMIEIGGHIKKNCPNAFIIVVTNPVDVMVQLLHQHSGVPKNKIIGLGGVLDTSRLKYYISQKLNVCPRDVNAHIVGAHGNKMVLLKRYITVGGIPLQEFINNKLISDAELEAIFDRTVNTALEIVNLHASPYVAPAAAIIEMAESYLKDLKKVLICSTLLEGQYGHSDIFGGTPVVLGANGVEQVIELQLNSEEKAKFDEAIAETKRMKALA
Chain of Plasmodium falciparum protein kinase 6 (PK6, PF3D7_1337100) (Q8IDW1 1-305): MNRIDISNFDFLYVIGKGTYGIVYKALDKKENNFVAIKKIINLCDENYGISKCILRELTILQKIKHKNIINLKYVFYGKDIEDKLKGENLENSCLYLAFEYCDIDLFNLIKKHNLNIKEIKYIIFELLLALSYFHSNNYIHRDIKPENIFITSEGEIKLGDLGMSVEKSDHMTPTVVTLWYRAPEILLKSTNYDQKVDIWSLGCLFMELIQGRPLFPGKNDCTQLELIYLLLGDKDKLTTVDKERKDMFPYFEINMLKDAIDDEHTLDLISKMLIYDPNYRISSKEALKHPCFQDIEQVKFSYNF
Chain of Calcium-dependent protein kinase 4 (Plasmodium falciparum (isolate 3D7)) (Q8IBS5 whole entry, looked up): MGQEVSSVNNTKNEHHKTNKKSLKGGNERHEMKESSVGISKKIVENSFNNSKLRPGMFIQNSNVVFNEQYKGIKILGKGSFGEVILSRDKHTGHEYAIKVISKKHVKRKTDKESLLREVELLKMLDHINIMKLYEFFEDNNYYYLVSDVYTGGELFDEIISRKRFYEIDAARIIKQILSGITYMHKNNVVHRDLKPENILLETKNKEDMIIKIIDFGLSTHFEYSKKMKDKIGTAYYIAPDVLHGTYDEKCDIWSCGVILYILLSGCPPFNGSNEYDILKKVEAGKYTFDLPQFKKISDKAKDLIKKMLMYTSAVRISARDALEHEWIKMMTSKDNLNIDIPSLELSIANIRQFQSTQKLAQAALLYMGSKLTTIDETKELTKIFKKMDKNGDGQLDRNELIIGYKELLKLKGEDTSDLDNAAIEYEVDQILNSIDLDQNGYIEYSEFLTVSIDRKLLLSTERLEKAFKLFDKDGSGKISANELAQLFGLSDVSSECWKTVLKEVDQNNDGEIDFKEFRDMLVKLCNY
Chain of Calcium-dependent protein kinase 1 (Plasmodium falciparum (isolate 3D7)) (P62344 whole entry, looked up): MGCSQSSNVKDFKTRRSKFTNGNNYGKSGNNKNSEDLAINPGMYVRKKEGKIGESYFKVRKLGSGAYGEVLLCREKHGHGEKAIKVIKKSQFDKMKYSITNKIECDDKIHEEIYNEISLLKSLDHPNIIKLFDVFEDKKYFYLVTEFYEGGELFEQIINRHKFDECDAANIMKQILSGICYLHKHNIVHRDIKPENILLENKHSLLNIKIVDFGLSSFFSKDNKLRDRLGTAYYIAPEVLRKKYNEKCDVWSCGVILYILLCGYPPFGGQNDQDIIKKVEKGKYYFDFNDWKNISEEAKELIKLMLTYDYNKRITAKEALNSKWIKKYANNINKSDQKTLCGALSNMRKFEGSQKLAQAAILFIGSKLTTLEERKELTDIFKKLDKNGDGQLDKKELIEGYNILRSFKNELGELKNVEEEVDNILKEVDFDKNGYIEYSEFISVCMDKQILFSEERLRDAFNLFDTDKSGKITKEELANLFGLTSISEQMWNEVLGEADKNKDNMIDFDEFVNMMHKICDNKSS
Chain of Protein kinase 7 (PK7), Plasmodium falciparum 3D7 (PF3D7_0213400) (Q7YTF7 1-343): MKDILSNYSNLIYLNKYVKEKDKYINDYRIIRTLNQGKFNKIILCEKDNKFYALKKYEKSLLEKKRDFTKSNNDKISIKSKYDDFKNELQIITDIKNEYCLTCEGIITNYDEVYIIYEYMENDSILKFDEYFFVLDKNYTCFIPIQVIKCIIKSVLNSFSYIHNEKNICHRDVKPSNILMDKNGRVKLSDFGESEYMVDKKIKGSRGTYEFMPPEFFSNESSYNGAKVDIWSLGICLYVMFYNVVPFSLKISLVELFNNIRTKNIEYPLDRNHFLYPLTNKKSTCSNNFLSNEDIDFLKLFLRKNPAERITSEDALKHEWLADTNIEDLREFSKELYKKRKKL

With `CC(=O)Nc1ncc(C(=O)Nc2ccc(-c3cccc(-c4nc5ccc(F)cc5[nH]4)c3)cc2)s1`, the results for the growth inhibition in experiment [1] and in experiment [4] were 85% (active) and 102% (active), respectively. Also, the inhibition was 47% in experiment [2] and -3% in experiment [3]. In addition, the outcome in experiment [5], in experiment [6], in experiment [7] and in experiment [8] was inactive.
Take `O=C(C=Cc1ccc(Cl)c(Cl)c1)NCCCCCN1CCC(CCNC(=O)c2cccc3ccccc23)CC1`: the growth inhibition in experiment [1] was -1%; in experiment [4], 85% (active). The inhibition in experiment [2] was 17%; in experiment [3], 4%. Also, the outcome in experiment [5], in experiment [6], in experiment [7] and in experiment [8] was inactive.
As for `CCC(=Cc1cccc([N+](=O)[O-])c1)C(=O)NCC1CCN(c2nc(N)c3cc(OC)c(OC)cc3n2)CC1`, the growth inhibition in experiment [1] was 62% (active); in experiment [4], 101% (active). Moreover, the inhibition in experiment [2] was 25%; in experiment [3] it was 6%. Also, the result in experiment [5], in experiment [6], in experiment [7] and in experiment [8] was inactive.
For the compound `COc1ccc(CNC2CCN(C)CC2)cc1-c1ccc(S(=O)(=O)NCc2ccccc2)s1`, the growth inhibition in experiment [1] and in experiment [4] was 101% (active) each time. Further, the inhibition in experiment [2] was 62% (active); in experiment [3] it was 0%. Further, the result in experiment [5], in experiment [6], in experiment [7] and in experiment [8] was inactive.
Consider `Cn1ccc2c3c(N)nc(N)nc3ccc21`, for which the growth inhibition in experiment [1] was 17%; in experiment [4] it was 91% (active). In addition, the inhibition in experiment [2] is 59% (active); in experiment [3] it was 6%. For the same compound, the result in experiment [5], in experiment [6], in experiment [7] and in experiment [8] was inactive.
As for `COC(=O)c1ccc2nc(-c3cc(OC)c(O)c(C(=O)NC4CCN(Cc5ccccc5)CC4)c3)[nH]c2c1`, the growth inhibition is -2% in experiment [1] and 85% (active) in experiment [4]. The inhibition is 8% in experiment [2] and 0% in experiment [3]. For the same compound, the result in experiment [5], in experiment [6], in experiment [7] and in experiment [8] was inactive.
Consider `Cc1ccc(-n2ncc(C(=O)Nc3cc(Cl)cc(Cl)c3)c2C2CCNCC2)cc1C`, for which the growth inhibition in experiment [1] was 77% (active); in experiment [4], 100% (active). Besides, the inhibition in experiment [2] was 65% (active); in experiment [3], -7%. Further, the result in experiment [5], in experiment [6], in experiment [7] and in experiment [8] was inactive.
Turning to `CCCOc1ccc(-c2nonc2NC(=O)c2cccc(OC)c2)cc1OCCC`, the growth inhibition in experiment [1] is 100% (active); in experiment [4], 94% (active). For the same compound, the inhibition in experiment [2] is 18%; in experiment [3], 0%. For the same compound, the outcome in experiment [5], in experiment [6], in experiment [7] and in experiment [8] was inactive.
For `Cc1[nH]c(C)c(-c2ccc(-c3ccccc3C(F)(F)F)nc2)c(=O)c1Br`, the growth inhibition in experiment [1] is 96% (active); in experiment [4], 97% (active). In addition, the inhibition in experiment [2] and in experiment [3] was -3% each time. The result in experiment [5], in experiment [6], in experiment [7] and in experiment [8] was inactive.
Consider `CC(=O)Nc1nc(N)c2c(ccc3c2ccn3CC(C)C)n1`, for which the growth inhibition in experiment [1] was 78% (active); in experiment [4] it was 94% (active). In addition, the inhibition in experiment [2] was 66% (active); in experiment [3] it was -3%. Further, the result in experiment [5], in experiment [6], in experiment [7] and in experiment [8] was inactive.
As for `CON=C1CCC(Cn2ccnc2)(c2ccc(Cl)cc2Cl)CC1` (configuration not stated), the growth inhibition in experiment [1] was 56% (active); in experiment [4], 100% (active). Moreover, the inhibition is 7% in experiment [2] and -5% in experiment [3]. Further, the outcome in experiment [5], in experiment [6], in experiment [7] and in experiment [8] was inactive.
With `O=C(Nc1cc(Cl)ccc1O)c1cc(-c2ccccc2O)no1`, the growth inhibition in experiment [1] was 79% (active); in experiment [4], 95% (active). Besides, the results for the inhibition in experiment [2] and in experiment [3] were -7% and 2%, respectively. Further, the outcome in experiment [5], in experiment [6], in experiment [7] and in experiment [8] was inactive.
As to `COc1ccc(-c2nc(NC(=O)CSc3ccccc3)sc2C)cc1`, the results for the growth inhibition in experiment [1] and in experiment [4] were 31% and 94% (active), respectively. Also, the inhibition in experiment [2] is 6%; in experiment [3], 2%. For the same compound, the outcome in experiment [5], in experiment [6], in experiment [7] and in experiment [8] was inactive.
Take `COc1ccc2cc(C(=O)NC3CCC(CCN4CCc5cc(C#N)ccc5C4)CC3)[nH]c2c1` (configuration not stated): the figures for the growth inhibition in experiment [1] and in experiment [4] were -1% and 88% (active), respectively. Besides, the inhibition was 9% in experiment [2] and -10% in experiment [3]. Further, the result in experiment [5], in experiment [6], in experiment [7] and in experiment [8] was inactive.
Regarding `Cc1noc(C)c1-c1cccc(CNCc2cccc(-c3ccc(-c4nc5ccccc5[nH]4)cc3)c2)c1`, the growth inhibition in experiment [1] is 76% (active); in experiment [4] it was 100% (active). The results for the inhibition in experiment [2] and in experiment [3] were 27% and -2%, respectively. Moreover, the outcome in experiment [5], in experiment [6], in experiment [7] and in experiment [8] was inactive.
For the compound `Cc1cccn2c(=O)c3cc(C(=O)NC4CCCCC4)c(=N)n(CCCn4ccnc4)c3nc12`, the growth inhibition in experiment [1] is 8%; in experiment [4], 102% (active). The inhibition in experiment [2] was 1%; in experiment [3] it was -1%. In addition, the outcome in experiment [5], in experiment [6], in experiment [7] and in experiment [8] was inactive.
For the compound `COc1cc2nc(N3CCC(CNC(=O)c4cc(Br)c(Br)s4)CC3)nc(N)c2cc1OC`, the growth inhibition in experiment [1] was 97% (active); in experiment [4], 101% (active). Moreover, the values for the inhibition in experiment [2] and in experiment [3] were 22% and 2%, respectively. For the same compound, the outcome in experiment [5], in experiment [6], in experiment [7] and in experiment [8] was inactive.
Take `O=C(Nc1ccc2c(c1)OCO2)c1cc(-c2cccnc2)nc2ccc(Cl)cc12`: the growth inhibition was 41% in experiment [1] and 89% (active) in experiment [4]. Further, the inhibition in experiment [2] was 9%; in experiment [3], -3%. The outcome in experiment [5], in experiment [6], in experiment [7] and in experiment [8] was inactive.
In the case of `O[C@@H](c1cccc(OCc2ccccc2)c1)[C@@H]1CN(CCc2ccccc2)CC[C@@]1(O)c1ccccc1`, the growth inhibition in experiment [1] and in experiment [4] was 98% (active) each time. Besides, the inhibition was 7% in experiment [2] and -4% in experiment [3]. The outcome in experiment [5], in experiment [6], in experiment [7] and in experiment [8] was inactive.

What is called inhibition is the change of the read-out against control, counted positive when it falls.
